Activity calls are given as the source filed them. Rule for the calls: active = hit-call score of the fitted dose curve at least 0.9, where 1 is the maximum; inactive = score below 0.9.

Assay [1] has as its target CCAAT/enhancer-binding protein beta (Homo sapiens) (UniProt P17676). Briefly: ATG_C_EBP_CIS: Attagene CIS-FACTORIAL HepG2 Assay for human CCAAT/Enhancer Binding Protein (C/EBP) beta (AID 2282927). The conditions noted are these: HepG2 Attagene cis-factorial transcription factor reporter; actives raise or lower the signal. The method, boiled down: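 Transiently transfected HepG2 (MRTU library, endogenous TF-driven promoters); 24 h dosing; total RNA → oligo(dT) RT → PCR → 6-FAM primer extension → HpaI digest → CE; fit bidirectionally vs DMSO.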

The nature of assay [2]: ATG_CMV_CIS: Attagene CIS-FACTORIAL HepG2 Assay for human CMV (Internal Marker) (AID 2282928).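 Note: endpoint acts as a background internal control marker rather than a target.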 The note with it: HepG2 CMV promoter reporter, transcription factor profiling; actives raise or lower the signal. The method, boiled down: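 After transient transfection of HepG2 with reporter transcription units driven by cis-regulatory promoters, cells receive test chemical for 24 h. Labeled reporter amplicons, digested with HpaI, are sized and quantified by capillary electrophoresis against DMSO.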

A short description of assay [3]: ATG_DR4_LXR_CIS: Attagene CIS-FACTORIAL HepG2 Assay for human Liver X Receptor (LXR), DR4 submotif (AID 2282929). The conditions noted are these: HepG2 Attagene DR4 cis-reporter, mRNA transcription; actives raise or lower the signal. Summed up:
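Cells were transfected with multiple reporter transcription units, exposed to chemicals for 24 hours, then lysed for RNA. Reporter mRNA induction was measured by RT-PCR with capillary electrophoresis detection and fitted in both directions relative to DMSO.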

Assay [4] concerns the target Aryl hydrocarbon receptor (Homo sapiens) (UniProt P35869). In words: ATG_Ahr_CIS: Attagene CIS-FACTORIAL HepG2 Assay for human Aryl Hydrocarbon Receptor (Ahr) (AID 2282930). The note with it: HepG2 AhR cis-factorial reporter transcription; actives raise or lower the signal. Summed up: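 Read-out: reporter mRNA quantified by RT-PCR with fluorescent primer extension and capillary electrophoresis. Human HepG2 liver cells carried transfected cis-promoter reporter units and were exposed to chemical for 24 h; gain or loss fitted relative to DMSO.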

Assay [5] can be described thus: ATG_AP_1_CIS: Attagene CIS-FACTORIAL HepG2 Assay for human Activator Protein 1 (AP-1) (AID 2282931). The note with it: HepG2 Attagene cis-factorial AP-1 reporter mRNA; actives raise or lower the signal. The method, boiled down:
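Endogenous transcription-factor activity in human HepG2 liver cells is read through a cis-promoter reporter transcript, sampled 24 h after dosing. Detection uses RT-PCR with capillary electrophoresis; values come from bidirectional fitting relative to DMSO.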

The nature of assay [6]: ATG_AP_2_CIS: Attagene CIS-FACTORIAL HepG2 Assay for human Activator Protein 2 (AP-2) (AID 2282932). The conditions noted are these: HepG2 AP-2 cis-reporter, Attagene transcription factor profiling; actives raise or lower the signal. Summed up: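 HepG2 cells transiently transfected with cis-element reporter units and exposed for 24 h. Reporter mRNA measured by RT-PCR, FAM labelling, HpaI digestion and capillary electrophoresis. Changes in either direction fitted relative to DMSO.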

Assay [7] can be described thus: ATG_BRE_CIS: Attagene CIS-FACTORIAL HepG2 Assay for human Bone Morphogenetic Protein (BMP) Response Element (BRE) (AID 2282933). The conditions noted are these: HepG2 BMP response element reporter, Attagene transcription factor profiling; actives raise or lower the signal. The method, boiled down:
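HepG2 cells transiently transfected with CIS reporter units (endogenous TF activity, BMP response element), dosed 24 h. Reporter mRNA quantified by RT-PCR, fluorescent labelling and capillary electrophoresis; bidirectional fit vs DMSO baseline.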

Assay [8] concerns the target Retinoic acid receptor alpha (Homo sapiens) (UniProt P10276). In words: ATG_DR5_RAR_CIS: Attagene CIS-FACTORIAL HepG2 Assay for human Retinoic Acid Receptor Alpha (RARE), DR5 submotif (AID 2282934). The note with it: HepG2 Attagene cis-factorial RARE DR5 reporter, mRNA; actives raise or lower the signal. The method, boiled down: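 Read-out: DR5-driven reporter transcript measured by RT-PCR, 6-FAM primer extension, HpaI digest and capillary electrophoresis. Human HepG2 liver cells carry transiently transfected cis-element reporter constructs; dosing lasts 24 h. Gain or loss of signal fitted against DMSO baseline.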

Assay [9] has as its target Transcription factor E2F1 (Homo sapiens) (UniProt Q01094). Briefly: ATG_E2F_CIS: Attagene CIS-FACTORIAL HepG2 Assay for human E2F Transcription Factor 1 (AID 2282935). The note with it: HepG2 Attagene cis-reporter, E2F reporter RNA transcripts; actives raise or lower the signal. The method, boiled down: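 Endogenous E2F1 activity read through cis-promoter reporter units transfected into HepG2. After 24 h compound treatment, reporter mRNA measured by RT-PCR, HpaI digestion and capillary electrophoresis. Bidirectional fit versus DMSO.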

Assay [10] in a line: ATG_E_Box_CIS: Attagene CIS-FACTORIAL HepG2 Assay for human Enhancer Box (E-box) (AID 2282936). The note with it: HepG2 E-box cis-reporter transcription, actives raise or lower the signal. Summed up:
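HepG2 cells transiently transfected with multiplexed cis-element reporter units, dosed 24 h; reporter mRNA quantified by RT-PCR, 6-FAM labelling, HpaI digestion and capillary electrophoresis. E-box (USF1) signal fitted bidirectionally vs DMSO.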

The nature of assay [11]: ATG_EGR_CIS: Attagene CIS-FACTORIAL HepG2 Assay for human Early Growth Response 1 (EGR1) (AID 2282938). The note with it: HepG2 Attagene CIS-FACTORIAL EGR reporter mRNA; actives raise or lower the signal. Summed up: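 Endogenous TF activity in HepG2 liver cells was gauged through cis-promoter reporter constructs transiently transfected. After 24 h dosing, reporter mRNA was quantified by RT-PCR and capillary electrophoresis, and curves fitted in both directions versus DMSO.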

Assay [12] is described as follows: ATG_M_19_CIS: Attagene CIS-FACTORIAL HepG2 Assay for M19 Transcription Factor (Internal Marker) (AID 2282939). The conditions noted are these: HepG2 Attagene CIS-FACTORIAL M19 internal marker reporter; actives raise or lower the signal. The method, boiled down: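 HepG2 cells transiently transfected with cis-regulated multiplexed reporter units, dosed 24 h. Reporter mRNA quantified by RT-PCR and capillary electrophoresis; internal background marker fitted bidirectionally versus DMSO.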

The nature of assay [13]: ATG_Ets_CIS: Attagene CIS-FACTORIAL HepG2 Assay for human Erythroblast Transformation Specific (ETS) (AID 2282941). The conditions noted are these: HepG2 ETS cis-reporter transcription, actives raise or lower the signal. The method, boiled down: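 Human HepG2 hepatoma cells were transiently transfected with promoter-driven reporter constructs and treated for 24 hours. Reporter transcripts were quantified by RT-PCR with fluorescent primer extension; bidirectional curve fitting used DMSO as reference.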

The target in assay [14] is Hepatocyte nuclear factor 3-beta (Homo sapiens) (UniProt Q9Y261). Briefly: ATG_FoxA2_CIS: Attagene CIS-FACTORIAL HepG2 Assay for human Forkhead box A2 (FOXA2) (AID 2282942). The note with it: HepG2 cis-reporter transcription factor activity, 24 h; actives raise or lower the signal. Summed up:
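Endogenous transcription factor activity was read in HepG2 cells carrying transiently transfected cis-promoter reporter units. After 24 h dosing, reporter mRNA was quantified by RT-PCR and capillary electrophoresis, and values fitted bidirectionally versus DMSO.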

A short description of assay [15]: ATG_FoxO_CIS: Attagene CIS-FACTORIAL HepG2 Assay for human Forkhead box O (FoxO) (AID 2282943). The note with it: HepG2 Attagene cis-reporter, FoxO element, mRNA; actives raise or lower the signal. The method, boiled down:
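Read-out: fluorescence of 6-FAM-labelled reporter cDNA fragments resolved by capillary electrophoresis. Transiently transfected HepG2 cells were dosed for 24 h; activity fitted in both directions relative to DMSO controls.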

A short description of assay [16]: ATG_GATA_CIS: Attagene CIS-FACTORIAL HepG2 Assay for human GATA Binding Protein (AID 2282944). The conditions noted are these: HepG2 GATA cis-element reporter, Attagene multiplex mRNA; actives raise or lower the signal. Summed up: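 HepG2 cells transiently transfected with multiplexed cis-element reporter units measure endogenous GATA activity; after 24 h compound exposure, reporter mRNA quantified by RT-PCR and capillary electrophoresis. Changes fitted in both directions vs DMSO.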

Assay [17] is described as follows: ATG_GLI_CIS: Attagene CIS-FACTORIAL HepG2 Assay for human Zinc Finger Protein GLI1 (AID 2282945). The conditions noted are these: HepG2, Attagene cis-factorial reporter mRNA, GLI element; actives raise or lower the signal. The method, boiled down: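 Transiently transfected HepG2 cells report endogenous transcription factor activity via cis-element-driven reporter units. After 24 h compound exposure, reporter mRNA was measured by RT-PCR with capillary electrophoresis; bidirectional fitting against DMSO baseline.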

For assay [18], the target named is Bile acid receptor (Homo sapiens) (UniProt Q96RI1). In words: ATG_IR1_CIS: Attagene CIS-FACTORIAL HepG2 Assay for human Nuclear Receptor Subfamily 1 Group H Member 4 (NR1H4), IR1 submotif (AID 2282946). The conditions noted are these: IR1 reporter transcription, actives raise or lower the signal. The method, boiled down:
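HepG2 cells transiently transfected with multiple cis-promoter-driven reporter units to measure endogenous transcription factor activity; 24 h exposure. Reporter mRNA read by RT-PCR, FAM labelling, HpaI digestion and capillary electrophoresis. Bidirectional fit versus DMSO.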

The nature of assay [19]: ATG_M_61_CIS: Attagene CIS-FACTORIAL HepG2 Assay for M61 Transcription Factor (Internal Marker) (AID 2282937). The note with it: HepG2 Attagene CIS-FACTORIAL M61 internal marker reporter; actives raise or lower the signal. Summed up: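 Cells were transfected with reporter units under cis-regulatory promoters, treated with chemicals for 24 h, then lysed for RNA. Reporter transcripts were quantified by RT-PCR and capillary electrophoresis, and activity was fitted bidirectionally against DMSO.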

Chain of CCAAT/enhancer-binding protein beta (Homo sapiens) (P17676 whole entry, looked up): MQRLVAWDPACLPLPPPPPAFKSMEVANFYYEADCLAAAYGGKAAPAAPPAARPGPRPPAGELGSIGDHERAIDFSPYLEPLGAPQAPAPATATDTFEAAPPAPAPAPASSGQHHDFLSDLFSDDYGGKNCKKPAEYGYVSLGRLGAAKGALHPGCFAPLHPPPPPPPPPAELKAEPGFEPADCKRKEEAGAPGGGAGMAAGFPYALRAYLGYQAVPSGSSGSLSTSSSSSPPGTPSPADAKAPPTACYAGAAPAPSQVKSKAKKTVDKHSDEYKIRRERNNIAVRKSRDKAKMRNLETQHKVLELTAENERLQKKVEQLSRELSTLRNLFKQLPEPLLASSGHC
Chain of Aryl hydrocarbon receptor (Homo sapiens) (P35869 whole entry, looked up): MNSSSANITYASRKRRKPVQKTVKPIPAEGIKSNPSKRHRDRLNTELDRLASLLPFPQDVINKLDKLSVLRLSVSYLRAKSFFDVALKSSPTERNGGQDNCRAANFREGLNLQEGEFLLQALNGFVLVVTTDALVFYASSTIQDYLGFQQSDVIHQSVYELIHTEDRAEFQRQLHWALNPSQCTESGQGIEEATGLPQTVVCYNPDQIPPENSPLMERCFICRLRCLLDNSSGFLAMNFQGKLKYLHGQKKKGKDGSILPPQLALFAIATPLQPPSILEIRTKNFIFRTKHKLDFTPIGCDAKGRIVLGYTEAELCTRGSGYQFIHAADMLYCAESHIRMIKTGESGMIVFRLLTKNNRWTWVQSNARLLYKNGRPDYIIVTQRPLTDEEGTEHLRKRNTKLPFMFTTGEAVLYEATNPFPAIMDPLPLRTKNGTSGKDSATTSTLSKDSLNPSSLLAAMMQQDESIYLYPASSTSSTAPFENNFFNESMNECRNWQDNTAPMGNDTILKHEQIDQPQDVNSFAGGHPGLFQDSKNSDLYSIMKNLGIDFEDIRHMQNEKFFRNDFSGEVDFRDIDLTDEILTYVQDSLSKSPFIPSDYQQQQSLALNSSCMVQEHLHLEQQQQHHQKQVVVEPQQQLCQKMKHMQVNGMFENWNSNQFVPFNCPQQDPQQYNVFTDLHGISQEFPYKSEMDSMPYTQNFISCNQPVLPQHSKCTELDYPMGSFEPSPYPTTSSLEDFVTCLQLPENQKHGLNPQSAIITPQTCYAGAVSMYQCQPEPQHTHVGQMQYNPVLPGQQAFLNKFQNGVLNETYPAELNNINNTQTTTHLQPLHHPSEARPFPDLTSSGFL
Chain of Transcription factor E2F1 (Homo sapiens) (Q01094 whole entry, looked up): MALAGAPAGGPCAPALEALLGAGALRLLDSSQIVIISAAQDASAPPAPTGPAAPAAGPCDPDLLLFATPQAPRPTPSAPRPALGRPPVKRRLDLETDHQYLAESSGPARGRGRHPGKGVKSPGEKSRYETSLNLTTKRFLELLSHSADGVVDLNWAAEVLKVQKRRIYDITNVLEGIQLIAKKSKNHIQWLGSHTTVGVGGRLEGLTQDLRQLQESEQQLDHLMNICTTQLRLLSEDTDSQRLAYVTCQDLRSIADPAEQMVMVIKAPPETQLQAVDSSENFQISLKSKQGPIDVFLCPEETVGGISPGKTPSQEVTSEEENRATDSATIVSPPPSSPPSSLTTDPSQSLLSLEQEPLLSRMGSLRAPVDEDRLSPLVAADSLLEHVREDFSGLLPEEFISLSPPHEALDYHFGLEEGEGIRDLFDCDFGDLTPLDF
Chain of Retinoic acid receptor alpha (Homo sapiens) (P10276 whole entry, looked up): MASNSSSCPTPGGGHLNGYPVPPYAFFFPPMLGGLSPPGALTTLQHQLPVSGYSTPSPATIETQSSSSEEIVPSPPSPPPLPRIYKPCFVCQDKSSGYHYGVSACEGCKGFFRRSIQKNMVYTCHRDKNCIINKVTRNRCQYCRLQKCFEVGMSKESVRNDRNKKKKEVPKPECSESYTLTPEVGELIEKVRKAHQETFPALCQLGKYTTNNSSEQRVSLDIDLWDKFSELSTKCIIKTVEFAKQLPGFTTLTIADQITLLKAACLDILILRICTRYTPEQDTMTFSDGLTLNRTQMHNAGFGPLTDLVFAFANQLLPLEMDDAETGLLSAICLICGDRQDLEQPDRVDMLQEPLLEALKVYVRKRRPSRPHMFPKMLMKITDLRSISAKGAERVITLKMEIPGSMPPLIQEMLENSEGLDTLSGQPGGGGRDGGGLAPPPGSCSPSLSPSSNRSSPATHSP
Chain of Hepatocyte nuclear factor 3-beta (Homo sapiens) (Q9Y261 whole entry, looked up): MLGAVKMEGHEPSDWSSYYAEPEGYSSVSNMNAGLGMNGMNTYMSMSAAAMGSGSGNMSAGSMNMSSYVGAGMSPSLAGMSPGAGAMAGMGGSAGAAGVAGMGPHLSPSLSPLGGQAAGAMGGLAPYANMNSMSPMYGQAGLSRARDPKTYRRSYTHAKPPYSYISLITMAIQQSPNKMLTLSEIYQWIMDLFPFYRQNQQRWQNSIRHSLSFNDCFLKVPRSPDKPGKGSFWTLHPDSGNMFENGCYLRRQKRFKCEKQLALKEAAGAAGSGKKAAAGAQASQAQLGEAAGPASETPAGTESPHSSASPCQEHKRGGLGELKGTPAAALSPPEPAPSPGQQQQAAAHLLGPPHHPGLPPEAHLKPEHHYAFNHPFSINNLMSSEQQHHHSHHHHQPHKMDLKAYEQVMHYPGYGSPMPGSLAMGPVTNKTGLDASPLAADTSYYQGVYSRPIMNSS
Chain of Bile acid receptor (Homo sapiens) (Q96RI1 whole entry, looked up): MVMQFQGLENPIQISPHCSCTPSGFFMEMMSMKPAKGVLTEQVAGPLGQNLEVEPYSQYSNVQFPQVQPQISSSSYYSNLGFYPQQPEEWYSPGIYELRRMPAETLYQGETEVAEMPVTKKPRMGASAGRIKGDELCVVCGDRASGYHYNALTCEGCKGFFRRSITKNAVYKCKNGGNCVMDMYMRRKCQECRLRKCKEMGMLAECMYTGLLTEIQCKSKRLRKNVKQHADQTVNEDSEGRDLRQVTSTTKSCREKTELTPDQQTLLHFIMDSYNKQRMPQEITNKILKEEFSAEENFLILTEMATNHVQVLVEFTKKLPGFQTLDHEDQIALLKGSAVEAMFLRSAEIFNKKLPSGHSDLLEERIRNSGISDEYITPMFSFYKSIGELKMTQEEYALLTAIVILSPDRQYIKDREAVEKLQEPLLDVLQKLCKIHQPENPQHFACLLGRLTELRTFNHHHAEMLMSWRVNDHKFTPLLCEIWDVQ

On to `Cc1c(Cl)cccc1[N+](=O)[O-]`, for which the result in [1], in assay [2], in [3], in assay [4], in assay [5] and in assay [6] was inactive. In addition, the compound was called inactive in assay [7], in assay [8], in assay [9], in assay [10], in assay [11] and in [12]. Besides, the compound was called inactive in [13], in [14], in assay [15], in [16], in [17] and in [18].
For `C=CCCCCCCCCCC`, the result in assay [1], in [2], in assay [4], in assay [5], in [6] and in assay [7] was inactive. Also, the outcome in assay [8], in assay [9], in assay [10], in [19], in assay [12] and in [13] was inactive. Moreover, the outcome in assay [14], in assay [15] and in assay [16] was inactive.
For `CCCCCCC(C)Nc1ccc(Nc2ccccc2)cc1` (stereo not drawn), the result in [1], in assay [4], in assay [6], in [9], in [10] and in [19] was inactive. Further, the compound was classed as inactive in assay [11], in assay [12], in assay [13], in assay [14], in [15] and in [16]. Further, the result in [17] and in assay [18] was inactive. The AC50 in [2] is 21.8 µM (active); in [3] it was 44.4 µM (active); in assay [5] it was 28.9 µM (active); in [7], 50.5 µM (active).
As to `C1=CC2C3C=CC(C3)C2C1` (stereo not drawn), the outcome in assay [1], in assay [2], in assay [3], in assay [5], in assay [6] and in [7] was inactive. Moreover, the compound was called inactive in assay [8], in assay [9], in assay [10], in assay [19], in assay [12] and in [13]. Also, the compound was classed as inactive in assay [14], in assay [15], in assay [16], in assay [17] and in assay [18].
With `CC(C)CC(C)CC(O)CC(C)C` (stereo not drawn), the call in assay [2], in assay [3], in assay [4], in assay [5], in assay [6] and in assay [7] was inactive. Besides, the call in [8], in [9], in assay [19], in assay [11], in [12] and in [13] was inactive. The outcome in assay [14], in assay [16], in [17] and in assay [18] was inactive.
In the case of `C[Si](C)(C)O[Si](C)(C)C`, the outcome in assay [1], in assay [2], in assay [5], in assay [6], in assay [7] and in assay [8] was inactive. In addition, the outcome in assay [10], in assay [19], in assay [11], in [12], in assay [13] and in [14] was inactive. For the same compound, the compound was classed as inactive in assay [15], in assay [16], in assay [17] and in assay [18].
On to `CS(C)=O`, for which the result in assay [1], in assay [2], in assay [3], in [5], in [6] and in assay [7] was inactive. For the same compound, the compound was classed as inactive in assay [8], in [9], in [19], in assay [11], in assay [12] and in [13]. Besides, the compound was called inactive in assay [16] and in assay [18].
As for `O=C(O)CNc1ccccc1`, the result in [1], in [2], in assay [3], in [5], in assay [7] and in assay [8] was inactive. For the same compound, the outcome in assay [9], in [10], in assay [19], in assay [11], in [12] and in [13] was inactive. In addition, the compound was called inactive in [15], in assay [16], in [17] and in [18]. Moreover, the half-maximal activity concentration (AC50) in [4] is 15.1 µM (active).
On to `CN1C(=O)c2ccccc2C1=O`, for which the result in [1], in [2], in [3], in assay [4], in [5] and in assay [6] was inactive. Further, the compound was classed as inactive in [7], in assay [8], in assay [9], in [10], in assay [19] and in assay [11]. Also, the compound was classed as inactive in assay [12], in [13], in assay [14], in [15] and in assay [17].
